# According to PubChem BioAssay (NCI):
# The panel holds about 83,000 compounds, 20% with a hit somewhere; the sample as a whole holds those more often.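 Compound tested at a single concentration for 48 hours in 96-well plates; a percent growth value below 10 was scored as active.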 Activity calls are given as the source filed them.
# Tested on: NCI-H23 lung
# Assay: NCI-60 one-dose screen, 48 h (100 = growth as untreated, 0 = no growth, -100 = all killed)
# Conditions: 10 µM
# Experimental: Growth inhibition of the NCI-H23 human Non-Small Cell Lung tumor cell line is measured as a screen for anti-cancer activity. Cells are grown in 96 well plates and exposed to the test compound for 48 hours. Compounds are tested at a single concentration, which is 10^-5 M for most compounds. The reported endpoint is percent growth (GI% or GIPRCNT), where numbers from 0 - 100% represent growth inhibition, and numbers from -100% - 0 represent cell death. For example, a value of 40 represents 60% growth inhibition. A value of 0 means no net growth occurred over the course of the experiment. A value of -40 indicates 40% of cells at the beginning of the experiment died by the end of the experiment. A value of -100 means all cells are dead at the end of the experiment.
# NCI-60 Human Tumor Cell Lines Screen was performed using the standard one-dose NCI protocol, which is described in more detail at https://dtp.cancer.gov/discovery_development/nci-60/default.htm.
# Compounds with GIPRCNT values below 10 were considered active. Activity score was based on GIPRCNT using the following formula: […]
# Score is 0 for GIPRCNT values of 100 or above, 50 for GIPRCNT values of 0, and 100 for GIPRCNT values of -100.
row,Compound,growth
1,Cc1ccc(NC(=O)NC2CCCCC2)cc1,108% (inactive)
2,O=C(Nc1cccc(-n2cc(-c3ccncc3)c(-c3ccc(O)c(Cl)c3)n2)c1)c1ccc(N2CCOCC2)c(C(F)(F)F)c1,42.2% (inactive)
3,O=C(Nc1nc(-c2ccccc2Cl)cs1)c1cc(-c2ccc(Cl)cc2)nc2ccc(Cl)cc12,28.8% (inactive)
4,Cc1cc2c(C)c3cc(C)c(N)cc3nc2cc1N,17.1% (inactive)
5,COc1ccccc1/C=C/C(=O)c1ccccc1,84.7% (inactive)
6,COc1ccc(-c2nn(-c3cccc(NC(=O)Nc4ccccc4)c3)cc2-c2ccncc2)cc1Cl,42.6% (inactive)
7,O=C(Cc1csc2nc(-c3ccc(Cl)cc3)cn12)N/N=C/c1ccccc1O,59.5% (inactive)
8,CCCC(F)C(=O)O (stereo not given),105% (inactive)
9,CS(=O)(=O)Nc1cccc(-c2cc(-c3ccccc3Cl)c(C#N)c(N)n2)c1,38.7% (inactive)
10,COc1ccc(Oc2nc(NC3CCCC3)nc(Sc3ccc(OC)cc3)n2)cc1,79.6% (inactive)
11,COc1ccc2nc3ccccc3c(NCCNCC(C)O)c2c1 (stereo not given),-2.17% (active)
12,O=C(NC(Cc1ccc(O)cc1)C(=O)N=Nc1c(O)[nH]c2ccccc12)c1ccccc1 (stereo not given),95% (inactive)
13,N#CCCN1C/C(=C/c2ccccc2)C(=O)/C(=C/c2ccccc2)C1,78.9% (inactive)
14,O=C(/C=C/c1cc2ccccc2[nH]c1=O)c1ccc2c(c1)OCO2,98.5% (inactive)
15,COc1cc(Cl)cc(-c2nn(-c3cccc(NC(=O)Nc4cc(C(F)(F)F)cc(C(F)(F)F)c4)c3)cc2-c2ccncc2)c1,-6.14% (active)
16,COc1ccc(-c2nc3ncccn3c2-c2nnc(-c3ccsc3C)o2)cc1,80.5% (inactive)
17,Cc1nc2oc3ccccc3c(=O)c2cc1C(=O)NCc1ccccc1,85.9% (inactive)
18,Nc1c(C(=O)Nc2cccc3ccccc23)sc2nc3c(cc12)C(=O)CCC3,18% (inactive)
19,O=S(=O)(Nc1ccccn1)c1ccc(N=Nc2ccc(O)c3ncccc23)cc1,14.5% (inactive)
20,C#Cc1ccc(-n2c(/C=C/c3ccc(C(F)(F)F)cc3)nc3ncccc3c2=O)cc1,78.4% (inactive)

row,Compound,growth
1,CCCCCCNC(=O)Oc1ccc(/C(=C(/CC)Cc2ccccc2)c2ccc(OCCN3CCCCC3)cc2)cc1,91% (inactive)
2,Cc1ccc(-c2n[nH]c(=O)c3noc(-c4ccc(C)cc4)c23)cc1,61.8% (inactive)
3,COc1ccc(OC)c(/C=C/c2nnc(Nc3ccc(Cl)cc3)o2)c1,87.8% (inactive)
4,CCN1CCC(CCOC)(CN2c3ccccc3Sc3ccc(Cl)cc32)C1 (stereo not given),63.5% (inactive)
5,Cc1nc2ccccc2c(N)c1-c1cc(C)c2c(C)nc3ccccc3c2n1,44.8% (inactive)
6,OCC1OC(n2cnc3c(N/N=C\c4ccccn4)ncnc32)C(O)C1O (stereo not given),27.1% (inactive)
7,CN(C)C(=S)N/N=C\C=N/NC(=S)N(C)C,62.6% (inactive)
8,COc1cc([C@@H]2c3cc4c(cc3C(Br)[C@H]3COC(=O)[C@H]23)OCO4)cc(OC)c1OC (stereo not given in full),4.09% (active)
9,CC[C@H](C)C(=O)O[C@H]1CCC=C2C=C[C@H](C)C(CCC3C[C@@H](O)CC(=O)O3)[C@H]21 (stereo not given in full),64.4% (inactive)
10,CCOC1(OCC)OC(c2ccccc2)=C(C#N)C(/C=C\c2ccccc2)C1(OCC)OCC (stereo not given),82.4% (inactive)
11,Cn1c([N+](=O)[O-])cnc1/C=C1\Oc2ccccc2C1=O,-18% (active)
12,COc1ccc(-c2nn(-c3cccc(NC(=O)Nc4ccc(Cl)c(C(F)(F)F)c4)c3)cc2-c2ccncc2)cc1Cl,9.49% (active)
13,COc1ccc(NC(=O)Cc2nc3nc4sc(C)c(C)c4c(=O)n3[nH]2)cc1,101% (inactive)
14,O=C(O)CCCCSc1ncnc2nc[nH]c12,103% (inactive)
15,COc1ccc(-c2nn(-c3cccc(NC(=O)c4ccc(N5CCOCC5)c(C(F)(F)F)c4)c3)cc2-c2ccncc2)cc1Cl,83.2% (inactive)
16,CSc1nc(=O)n(Cc2ccc(Cl)cc2)c(=O)[nH]1,100% (inactive)
17,COc1ccc(-c2nc(-c3nc4ccc(Cl)cc4[nH]3)c3ccccn23)cc1,84.1% (inactive)
18,O=C1/C(=C\c2cn(C(=O)c3ccc(Cl)cc3)c3ccccc23)c2ccccc2N1C(=O)c1ccc(Cl)cc1,83.2% (inactive)
19,COC(=O)C(=C\c1ccc2c(c1)OCO2)/C(=C/c1ccc2c(c1)OCO2)C(=O)OC,92.4% (inactive)
20,CCCCCCCNc1nc(C=O)ncc1-c1ccc(C(F)(F)F)cc1,99.8% (inactive)
